The values that follow come from PubChem BioAssay (NCATS).

Where “and” joins values, the source holds several entries; their conditions need not be identical. Equal values may be shown once. Results filed as inconclusive are left out. Some structures have more than one record in an assay (separate samples or runs), and their calls can disagree. Calls of active or inactive are those of the source. Unless noted, calls follow the shape of the dose curve; as a rule, active = well fitted curve in the direction sought with a large enough effect; inconclusive = small, poorly fitted or top-dose-only effect, or another doubt; inactive = no such curve, though single readings can be large; an effect the other way counts as inactive or inconclusive.

Assay [1] in a line: P-glycoprotein substrates identified in KB-3-1 adenocarcinoma cell line, qHTS therapeutic library screen (AID 1346986). Also: nearly all actives have a fitted effect of over 60% in size.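 Also: potency is read from the fitted curve at half-maximal effect; potency is for cytotoxicity meaning loss of cell viability.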 The essentials:
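Resistance attributable to P-gp was assessed by comparing AC50 in KB-8-5-11 with parental KB-3-1 and by tariquidar reversal. Cells were exposed 72 h and viability read by CellTiter-Glo.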
(In general: In qHTS, concentration-response curves come from the screen itself.)

Assay [2] is described as follows: Primary qHTS for inhibitors of nuclear receptor binding SET domain protein 2 (NSD2) in an isogenic RCH-ACV NSD2 p.E1099K mutant (9B) (AID 1645876). Also: nearly all actives have a fitted effect of over 70% in size. Also: potency is read from the fitted curve at half-maximal effect.
Assay [3] in a line: Primary qHTS for inhibitors of nuclear receptor binding SET domain protein 2 (NSD2) in an RCH-ACV wild type WT cells (2C) (AID 1645877). Also: nearly all actives have a fitted effect of over 70% in size. Also: potency is read from the fitted curve at half-maximal effect.
Assay [4] addresses Glutathione peroxidase 1 (Homo sapiens) (UniProt P07203). As to the kind of experiment: Primary qHTS Assay for Inhibitors of Recombinant Selenoprotein Glutathione Peroxidase 1 (GPX1) (AID 1845191). Also: nearly all actives have a fitted effect of over 65% in size. Put shortly:
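Recombinant GPX1 (10 nM final) was preincubated with compound for 30 min at room temperature, then reacted with 1 mM GSH, 0.5 mM CHP, 0.5 mM NADPH and 100 nM glutathione reductase; NADPH fluorescence (340/450 nm) was read at 0 and 15 min.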

Assay [5] can be described thus: P-glycoprotein substrates identified in KB-8-5-11 adenocarcinoma cell line, qHTS therapeutic library screen (AID 1346987). Also: series mostly up to about 44 µM; % is scaled to controls: 0 for no effect and ±100 for the full control effect; nearly all actives have a fitted effect of over 65% in size. Put shortly:
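Steps: plate 500 KB-8-5-11 cells/well in DMEM + 10% FCS (colchicine removed); pin compounds in dose-response; incubate 72 h, 37 degree C, 5% CO2; add CellTiter-Glo, 5 min; read luminescence.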

For assay [6], the target named is Phospholipid hydroperoxide glutathione peroxidase GPX4 (Homo sapiens) (UniProt P36969). As to the kind of experiment: Primary qHTS Assay for Inhibitors of Recombinant Selenoprotein Glutathione Peroxidase 4 (GPX4) (AID 1845192). Also: series mostly up to about 50 µM; % is scaled to controls: 0 for no effect and ±100 for the full control effect; nearly all actives have a fitted effect of over 65% in size. As to conditions: outcome: dose series up to 50 µM unless noted. The essentials: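 GR-coupled readout: 100 nM GR, 1 mM GSH, 0.5 mM NADPH; NADPH fluorescence (ex 340/em 450 nm) read at t=0 and after 15 min RT. GPX4 200 nM, preincubated 30 min with compound; substrate 0.5 mM CHP.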
Chain of Phospholipid hydroperoxide glutathione peroxidase GPX4 (Homo sapiens) (P36969 whole entry, looked up): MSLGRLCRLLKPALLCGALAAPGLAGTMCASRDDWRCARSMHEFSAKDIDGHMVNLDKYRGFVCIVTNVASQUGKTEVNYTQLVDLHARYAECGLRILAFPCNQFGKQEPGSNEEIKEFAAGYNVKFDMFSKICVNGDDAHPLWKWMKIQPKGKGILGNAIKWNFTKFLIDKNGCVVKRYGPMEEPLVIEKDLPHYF

A short description of assay [7]: qHTS drug screen for cell cycle checkpoint inhibitors in PARPi-resistant BRCA-mutant ovarian cancer cell lines. (AID 1963452; calls by dose curve). As to conditions: PEO1/OlaR viability, CellTiter-Glo luminescence, 96 h, stronger effect = lower value. The essentials: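 PEO1, PEO4 and PEO1/OlaR ovarian cancer cells, 600 per well, exposed 96 h at 37C to a dilution series. Viability read by CellTiter-Glo luminescence, normalized to DMSO and empty wells; activity summarized as Z-AUC.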

For assay [8], the target named is Calcium and integrin-binding protein 1 (Homo sapiens) (UniProt Q99828). Kind of assay: Primary qHTS for Identification of Calcium Integrin Binding Protein 1 (CIB1) Competitor (AID 1508620).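 Also: GST tagged CIB1 binding a fluorescein labelled alphaIIb integrin peptide tracer; top concentration of the series differs between compounds; % is scaled to controls: 0 for no effect and ±100 for the full control effect.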 The essentials:
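Fluorescence polarization competition: CIB1-GST (1 uM final) preincubated with compound 15 min at room temperature, then FITC-labeled alphaIIb peptide (100 nM final) added for another 15 min. Polarization read at Ex 480/Em 540.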

The nature of assay [9]: qHTS to identify inhibitors of the type 1 interferon - major histocompatibility complex class I in skeletal muscle: primary screen against the NCATS Mechanism Interrogation Plate v5.0 (MIPE) Libary (AID 1347411). Also: potency is read from the fitted curve at half-maximal effect; nearly all actives have a fitted effect of over 65% in size. Put shortly:
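Luminescence from HiBiT-tagged endogenous HLA-B*08:01 served as the MHC class I read-out. CRISPR-engineered C25cl48 human myoblasts received 4.0 ng/ml IFN-beta plus compound for 24 hrs, with an 11-point, 1:3 series topping at 46 uM final.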

The mark [10] stands for this setting: measured here: PEO1 parental Z-AUC.

Chain of Calcium and integrin-binding protein 1 (Homo sapiens) (Q99828 whole entry, looked up): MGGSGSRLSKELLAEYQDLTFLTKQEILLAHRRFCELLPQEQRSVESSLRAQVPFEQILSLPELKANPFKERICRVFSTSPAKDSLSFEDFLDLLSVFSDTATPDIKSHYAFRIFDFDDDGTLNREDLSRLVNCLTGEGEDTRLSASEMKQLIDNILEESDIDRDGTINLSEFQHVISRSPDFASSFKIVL
Chain of Glutathione peroxidase 1 (Homo sapiens) (P07203 whole entry, looked up): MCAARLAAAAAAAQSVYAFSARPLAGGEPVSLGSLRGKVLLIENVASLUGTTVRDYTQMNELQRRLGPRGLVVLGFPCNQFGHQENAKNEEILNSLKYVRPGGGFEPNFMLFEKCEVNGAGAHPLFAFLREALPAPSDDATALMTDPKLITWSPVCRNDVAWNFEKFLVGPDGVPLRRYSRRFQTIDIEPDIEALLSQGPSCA

Turning to `Nc1ncnc2c1ncn2[C@H]1O[C@H](CO)[C@@H](O)[C@@H]1O`, the Potency entry in assay [1] was “inactive”. Besides, the Potency in assay [2] and in assay [3] was 39.8 µM (active) in each case.

Take `Cc1cc(-c2nc(C(=O)Nc3cn(C4CCOCC4)nc3C(N)=O)co2)ccn1`: the Potency was 16.4 µM (active) in assay [1] and 9.2 µM (active) in assay [2]. In assay [4], the Potency result is “inactive”.

With `CC(C)(N)c1cc(C(=O)N[C@@H]2CCc3ccc(Oc4ccnc5c4CCC(=O)N5)cc3C2)cc(C(F)(F)F)c1`, the Potency is 18.4 µM (active) in assay [1], 11.6 µM (active) in [2] and 14.6 µM (active) in assay [3]. In addition, the Potency result in [4] is “inactive”.

For the compound `CCCn1cnc2c(NCc3ccc(C)s3)nc(N[C@H](CC)CO)nc21`, the Potency entry in [1] and in assay [4] was “inactive” throughout.

For `CCOC(=O)N1CCN(C(=O)Cn2sc3nc(C)cc(C)c3c2=O)CC1`, the Potency entry in assay [1], in assay [5] and in assay [4] was “inactive” each time.

As to `O=c1sn(-c2cccc3ccccc23)c(=O)n1Cc1ccccc1`, the Potency entry in assay [1], in assay [2] and in assay [6] was “inactive” each time. In addition, in assay [3], the Potency entry is “inactive and 7.42 µM (active)”. The Z-AUC in assay [7] is 0.462 (inactive); in assay [7] (setting [10]) it was 0.135; in [7] (measured here: PEO4 Z-AUC), 0.0223.

`Clc1cc(Cl)c2c(c1)N=C1CCCCCN1C2`: the Potency result in assay [1], in assay [2] and in assay [4] was “inactive” in each case.

Regarding `Cc1ccc(NS(=O)(=O)c2cc3c(cc2F)NC(=O)CC3)cc1Cl`, the Potency result in assay [1], in assay [2], in assay [3] and in assay [4] was “inactive” each time. In addition, in [8], the result was inactive.

For the compound `N#Cc1cccc(CN2CCC(N(Cc3cccnc3)C(=O)Nc3ccccc3-c3ccccc3)CC2)c1`, the Potency result in assay [1], in assay [5] and in [4] was “inactive” each time.

`Cn1cc(-c2cc(Oc3cc(F)c(NC(=O)C4(C(=O)Nc5ccccc5)CC4)cc3F)ccn2)cn1`: the Potency is 18.4 µM (active) in [1], 29.4 µM (active) in [9] and 9.34 µM (active) in [2]. Also, the Potency entry in assay [4] and in assay [6] was “inactive” in each case. The Z-AUC is 0.797 (inactive) in assay [7], -0.238 in assay [7] (setting [10]) and 0.178 in assay [7] (measured here: PEO4 Z-AUC).
